The source of these data is PubChem BioAssay (NCI).

Experiment [1] can be described thus: NCI Yeast Anticancer Drug Screen. Data for the rad50 strain (AID 155).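 Note: 0% = growth of vehicle-only cultures of the same strain.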 The following applies: S. cerevisiae rad50 strain growth inhibition, stronger effect = higher value. Put shortly: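 Inhibition values express reduced yeast growth in compound-treated cultures relative to vehicle-treated controls.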
Experiment [2] can be described thus: NCI Yeast Anticancer Drug Screen. Data for the mec2-1 strain (AID 157). The following applies: S. cerevisiae mec2-1 strain, stronger effect = higher value. The gist of the method: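 Strain: mec2-1 (DNA repair/cell cycle alteration). Compound exposure, then growth measured; inhibition expressed relative to vehicle.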
A short description of experiment [3]: NCI Yeast Anticancer Drug Screen. Data for the sgs1 mgt1 strain (AID 161).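 Note: 0% = growth of cultures given vehicle only.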 The following applies: S. cerevisiae sgs1 mgt1 strain, stronger effect = higher value. The gist of the method:
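Test agents were incubated with a DNA-repair-mutant yeast strain. Growth was then read and compared against vehicle-treated controls.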

Experiment [4] can be described thus: NCI Yeast Anticancer Drug Screen. Data for the cln2 rad14 strain (AID 165).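 Note: 0% = growth equal to vehicle treated cultures.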 The following applies: S. cerevisiae cln2 rad14 strain, stronger effect = higher value. Put shortly: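 Compounds are applied to the cln2 rad14 yeast strain, and growth is then compared with that of vehicle-treated cultures to give inhibition.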
Experiment [5] is described as follows: NCI Yeast Anticancer Drug Screen. Data for the bub3 strain (AID 167). To be noted: S. cerevisiae bub3 mutant strain, stronger effect = higher value. Put shortly: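 Steps: expose the mutant yeast strain to compound; grow alongside vehicle-treated cultures; measure growth; express inhibition against the vehicle cultures.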
A short description of experiment [6]: NCI Yeast Anticancer Drug Screen. Data for the mlh1 rad18 strain (AID 175). The following applies: S. cerevisiae mlh1 rad18 strain growth inhibition, stronger effect = higher value. The gist of the method:
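Read-out is yeast growth inhibition, calculated against vehicle-only controls. The compound was applied to a strain engineered with DNA damage repair alterations.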

Setting [7] is: at 5.0 µM (retest, dose inferred, filed as 0.5).
Where [8] appears, read: at 50.0 µM (retest, dose inferred, filed as 5.0).

Compounds without any hit were thinned out: in the full panel of roughly 79,000, 15% have a hit. A number with no mark means an inactive call. Calls of active or inactive are those of the source. Cut-off read from the data, not from the text of the source: active = growth inhibition above about 70%; inactive = the rest.

With `CCOC(=O)COc1cc(-c2ccccc2F)nc2cc3c(cc12)OCO3`, the growth inhibition in experiment [1] (setting [7]) is 9%; in experiment [1] (setting [8]), 24%; in experiment [1] (at 50.0 µM), 14.7%; in experiment [2] (setting [7]), 4%; in experiment [2] (setting [8]), 6%; in experiment [2] (at 50.0 µM), 15.1%. For the same compound, the growth inhibition in experiment [3] (setting [7]) is -16%; in experiment [3] (setting [8]) it was -9%; in experiment [3] (at 50.0 µM) it was 47.2%; in experiment [4] (setting [7]), 8%; in experiment [4] (setting [8]), 15%; in experiment [4] (at 50.0 µM), 23.6%. The growth inhibition is -29% in experiment [5] (setting [7]); 36% in experiment [5] (setting [8]); 65.8% in experiment [5] (at 50.0 µM); 12% in experiment [6] (setting [7]); 26% in experiment [6] (setting [8]); 17.6% in experiment [6] (at 50.0 µM).

With `S=c1[nH]c2cc(Cl)ccc2s1`, the growth inhibition in experiment [1] (setting [7]) is -21%; in experiment [1] (setting [8]), 64%; in experiment [1] (at 50.0 µM), 25.2%; in experiment [2] (setting [7]) it was -4%; in experiment [2] (setting [8]) it was 90% (active); in experiment [2] (at 50.0 µM), 42.2%. For the same compound, the growth inhibition in experiment [3] (setting [7]) is -6%; in experiment [3] (setting [8]) it was 95% (active); in experiment [3] (at 50.0 µM), 74.6% (active); in experiment [4] (setting [7]), -8%; in experiment [4] (setting [8]), 93% (active); in experiment [4] (at 50.0 µM) it was -2.15%. Further, the growth inhibition is -28% in experiment [5] (setting [7]); 16% in experiment [5] (setting [8]); -4.3% in experiment [5] (at 50.0 µM); -12% in experiment [6] (setting [7]); 45% in experiment [6] (setting [8]); 42.9% in experiment [6] (at 50.0 µM).

As for `S=C(SSC(=S)N1CCOCC1)N1CCOCC1`, the growth inhibition in experiment [1] (setting [7]) is 97% (active); in experiment [1] (setting [8]), 99% (active); in experiment [1] (at 50.0 µM), 99.3% (active); in experiment [2] (setting [7]), 99% (active); in experiment [2] (setting [8]), 100% (active); in experiment [2] (at 50.0 µM), 99.6% (active). Also, the growth inhibition in experiment [3] (setting [7]) is 99% (active); in experiment [3] (setting [8]) it was 99% (active); in experiment [3] (at 50.0 µM), 99.2% (active); in experiment [4] (setting [7]) it was 61%; in experiment [4] (setting [8]), 99% (active); in experiment [4] (at 50.0 µM), 99% (active). The growth inhibition in experiment [5] (setting [7]) is 98% (active); in experiment [5] (setting [8]) it was 99% (active); in experiment [5] (at 50.0 µM), 99.5% (active); in experiment [6] (setting [7]), 98% (active); in experiment [6] (setting [8]), 99% (active); in experiment [6] (at 50.0 µM), 99.5% (active).

Turning to `Cc1c2c(c(C)c3c[n+](C)ccc13)Oc1ccccc1O2`, the growth inhibition in experiment [1] (setting [7]) is 18%; in experiment [1] (setting [8]) it was 24%; in experiment [1] (at 50.0 µM), 25.4%; in experiment [2] (setting [7]), 12%; in experiment [2] (setting [8]) it was 19%; in experiment [2] (at 50.0 µM) it was 61.6%. In addition, the growth inhibition is 11% in experiment [3] (setting [7]); 21% in experiment [3] (setting [8]); 80.5% (active) in experiment [3] (at 50.0 µM); 17% in experiment [4] (setting [7]); 20% in experiment [4] (setting [8]); 62.1% in experiment [4] (at 50.0 µM). The growth inhibition in experiment [5] (setting [7]) is 28%; in experiment [5] (setting [8]) it was 31%; in experiment [5] (at 50.0 µM), 85.6% (active); in experiment [6] (setting [7]), 24%; in experiment [6] (setting [8]) it was 15%; in experiment [6] (at 50.0 µM), -20.6%.

`Cc1cc(C(=C2C=CC(=Nc3ccccc3)C=C2)c2ccc(Nc3ccccc3)cc2)ccc1N`: the growth inhibition is 6% in experiment [1] (setting [7]); 60% in experiment [1] (setting [8]); 43.8% in experiment [1] (at 50.0 µM); 7% in experiment [2] (setting [7]); 82% (active) in experiment [2] (setting [8]); 88.4% (active) in experiment [2] (at 50.0 µM). Also, the growth inhibition in experiment [3] (setting [7]) is -5%; in experiment [3] (setting [8]) it was 79% (active); in experiment [3] (at 50.0 µM), 65.3%; in experiment [4] (setting [7]), -8%; in experiment [4] (setting [8]), 69%; in experiment [4] (at 50.0 µM), 25.5%. The growth inhibition in experiment [5] (setting [7]) is 30%; in experiment [5] (setting [8]), 75% (active); in experiment [5] (at 50.0 µM), 83.3% (active); in experiment [6] (setting [7]), 13%; in experiment [6] (setting [8]) it was 71% (active); in experiment [6] (at 50.0 µM), -23.6%.

With `CCc1cccc(CC)c1N1C(=O)C=CC1=O`, the growth inhibition in experiment [1] (setting [7]) is 45%; in experiment [1] (setting [8]) it was 78% (active); in experiment [1] (at 50.0 µM), 92.7% (active); in experiment [2] (setting [7]), 45%; in experiment [2] (setting [8]), 89% (active); in experiment [2] (at 50.0 µM) it was 94.2% (active). The growth inhibition in experiment [3] (setting [7]) is 99% (active); in experiment [3] (setting [8]) it was 100% (active); in experiment [3] (at 50.0 µM), 94% (active); in experiment [4] (setting [7]), 88% (active); in experiment [4] (setting [8]), 99% (active); in experiment [4] (at 50.0 µM), 92.1% (active). Also, the growth inhibition in experiment [5] (setting [7]) is 100% (active); in experiment [5] (setting [8]) it was 100% (active); in experiment [5] (at 50.0 µM), 92.6% (active); in experiment [6] (setting [7]) it was 38%; in experiment [6] (setting [8]), 87% (active); in experiment [6] (at 50.0 µM), 93.3% (active).

As to `Cc1nc([N+](=O)[O-])c(Sc2nncc(-c3ccccc3)n2)n1C`, the growth inhibition was 8% in experiment [1] (setting [7]); 34% in experiment [1] (setting [8]); 97.3% (active) in experiment [1] (at 50.0 µM); 4% in experiment [2] (setting [7]); 38% in experiment [2] (setting [8]); 97.5% (active) in experiment [2] (at 50.0 µM). The growth inhibition is 7% in experiment [3] (setting [7]); 28% in experiment [3] (setting [8]); 95% (active) in experiment [3] (at 50.0 µM); -5% in experiment [4] (setting [7]); 9% in experiment [4] (setting [8]); 93% (active) in experiment [4] (at 50.0 µM). In addition, the growth inhibition in experiment [5] (setting [7]) was 1%; in experiment [5] (setting [8]), 21%; in experiment [5] (at 50.0 µM), 97.6% (active); in experiment [6] (setting [7]), 8%; in experiment [6] (setting [8]) it was 43%; in experiment [6] (at 50.0 µM) it was 97.5% (active).

Turning to `O=C(c1ccccc1)C(Br)[N+](=O)[O-]` (stereo not given), the growth inhibition was 99% (active) in experiment [1] (setting [7]); 99% (active) in experiment [1] (setting [8]); 99.7% (active) in experiment [1] (at 50.0 µM); 99% (active) in experiment [2] (setting [7]); 99% (active) in experiment [2] (setting [8]); 99.7% (active) in experiment [2] (at 50.0 µM). Moreover, the growth inhibition in experiment [3] (setting [7]) was 99% (active); in experiment [3] (setting [8]) it was 100% (active); in experiment [3] (at 50.0 µM) it was 99.7% (active); in experiment [4] (setting [7]), 93% (active); in experiment [4] (setting [8]), 99% (active); in experiment [4] (at 50.0 µM), 99.7% (active). Besides, the growth inhibition in experiment [5] (setting [7]) was 100% (active); in experiment [5] (setting [8]), 100% (active); in experiment [5] (at 50.0 µM) it was 99.8% (active); in experiment [6] (setting [7]), 99% (active); in experiment [6] (setting [8]) it was 99% (active); in experiment [6] (at 50.0 µM) it was 99.7% (active).

As for `CN1CCc2cc3c(c4c2C1C(O)c1ccccc1-4)OCO3` (stereo not given), the growth inhibition was 17% in experiment [1] (setting [7]); 32% in experiment [1] (setting [8]); 31.4% in experiment [1] (at 50.0 µM); 12% in experiment [2] (setting [7]); 9% in experiment [2] (setting [8]); 17.7% in experiment [2] (at 50.0 µM). In addition, the growth inhibition is 9% in experiment [3] (setting [7]); 7% in experiment [3] (setting [8]); 26.6% in experiment [3] (at 50.0 µM); 7% in experiment [4] (setting [7]); 17% in experiment [4] (setting [8]); 31.8% in experiment [4] (at 50.0 µM). In addition, the growth inhibition was 7% in experiment [5] (setting [7]); 27% in experiment [5] (setting [8]); 36.6% in experiment [5] (at 50.0 µM); 13% in experiment [6] (setting [7]); 11% in experiment [6] (setting [8]); 15% in experiment [6] (at 50.0 µM).

In the case of `CN(C)c1ccc(C(C#N)(c2ccccc2)c2ccc(N(C)C)cc2)cc1`, the growth inhibition in experiment [1] (setting [7]) is 35%; in experiment [1] (setting [8]), 87% (active); in experiment [1] (at 50.0 µM), 39.3%; in experiment [2] (setting [7]), 14%; in experiment [2] (setting [8]), 92% (active); in experiment [2] (at 50.0 µM), 96.2% (active). For the same compound, the growth inhibition in experiment [3] (setting [7]) was 48%; in experiment [3] (setting [8]) it was 93% (active); in experiment [3] (at 50.0 µM) it was 94.2% (active); in experiment [4] (setting [7]), 1%; in experiment [4] (setting [8]), 89% (active); in experiment [4] (at 50.0 µM) it was 59.8%. For the same compound, the growth inhibition was 80% (active) in experiment [5] (setting [7]); 91% (active) in experiment [5] (setting [8]); 97.5% (active) in experiment [5] (at 50.0 µM); 16% in experiment [6] (setting [7]); 86% (active) in experiment [6] (setting [8]); 43.5% in experiment [6] (at 50.0 µM).
